Assay results published in PubChem BioAssay (NCI).
The panel holds about 83,000 compounds, 20% with a hit somewhere; the sample as a whole holds those more often.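 Results are percent growth after 48 hours of single-concentration exposure. 100 means growth as in untreated cells, lower positive values show inhibition; negative values down to -100 show cell death.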 Activity calls are given as the source filed them. Rule for the calls: active = growth percent below 10; inactive = the rest.

Each compound was assayed on HL-60(TB) leukemia (assay: NCI-60 one-dose screen, 48 h (100 = growth as untreated, 0 = no growth, -100 = all killed)). Settings: 10 µM unless noted.

**Q.** With `COc1cccc2cc(-c3cc4ccccc4[nH]3)/c(=N/C(=S)Nc3ccc(C)cc3)oc12` as the compound, how does the growth read?
**A.** 98.1% (inactive)

**Q.** Which growth does the source give for `Cc1nc(N)nc2c1CCC(Nc1ccccc1)S2` (centres undefined) here?
**A.** 97.1% (inactive)

**Q.** How did the growth turn out when `O=C(Cc1ccc2c(c1)OCCO2)Nc1nc2ccc(F)cc2s1` was run?
**A.** 99.6% (inactive)

**Q.** `O=C(O)c1ccccc1Cc1ccc2c(c1)CCCC2` was tested. Which growth did it give?
**A.** 130% (inactive)

**Q.** With `CCOC(=O)/C(=C(/C)NCC(C)C)c1cc(O)c(O)c2c(C)cc(=O)[nH]c12` as the compound, how does the growth read?
**A.** -6.69% (active)

**Q.** `Cc1cc(NC(=O)c2cccc(C(F)(F)F)c2)ccc1-n1ccc2c(NC(=O)c3ccccc3)nccc21` was tested. Which growth did it give?
**A.** 106% (inactive)

**Q.** `CC(=O)Nc1ccc(O)c(C)c1` was tested. Which growth did it give?
**A.** 104% (inactive)

**Q.** How did the growth turn out when `CCCCCCCCCCCCCCC(C(=O)OCC)C(=O)OCC` was run?
**A.** 104% (inactive)

**Q.** `CC(C)C(C)C(N)C(=O)O` (centres undefined) was tested. Which growth did it give?
**A.** 97.9% (inactive)

**Q.** With `Nc1c(C(=O)Nc2ccccc2F)sc2nc3c(cc12)C(=O)CCC3` as the compound, how does the growth read?
**A.** 33.9% (inactive)

**Q.** With `CCN(CC)CCCC(C)Nc1cnc(C(=O)Nc2cccc3ccc(OC)nc23)cn1` (centres undefined) as the compound, how does the growth read?
**A.** 72.4% (inactive)

**Q.** For `CCOC(=O)C(=Cc1cccc(C#N)c1)C(=O)OCC`, which growth is on record?
**A.** 27.9% (inactive)

**Q.** With `C#CC(=O)/C=C/CCCCCCC#CC(=O)CCC(=O)C#CCCCCCC/C=C/C(=O)C#C` as the compound, how does the growth read?
**A.** -70.1% (active)

**Q.** With `C=CCn1c(SCC(=O)Nc2ccc(C(=O)/C=C/c3ccc(OC)cc3)cc2)nnc1-c1ccc(OC)c(OC)c1` as the compound, how does the growth read?
**A.** 58.5% (inactive)

**Q.** Which growth does the source give for `Nc1cc(C(F)(F)F)c(-c2cc(N3CCOCC3)nc(N3CCOCC3)n2)cn1` here?
**A.** -41.3% (active)

**Q.** With `Clc1cccc(Nc2ncnc3ccc(-c4cnc5[nH]ccc5c4)cc23)c1` as the compound, how does the growth read?
**A.** 105% (inactive)

**Q.** For `Cn1c2c(c(=O)[nH]c1=O)NC1=C(C(=O)c3ccccc31)C1(C=C(O)c3ccccc31)N2` (centres undefined), which growth is on record?
**A.** 109% (inactive)

**Q.** `COc1cc(Cn2cc(F)c(=O)[nH]c2=O)cc(OC)c1` was tested. Which growth did it give?
**A.** 104% [50 µM] (inactive)

**Q.** Which growth does the source give for `O=C(CO[N+](=O)[O-])Nc1ccc(C(=O)/C=C/c2ccc3c(c2)OCO3)cc1` here?
**A.** 73.7% (inactive)

**Q.** For `N#CC1=C(N)Oc2c(ccc3ccccc23)C1c1ccccc1` (centres undefined), which growth is on record?
**A.** -22.3% (active)

**Q.** For `CCOc1ccc(C(C)=O)cc1NC(=O)c1cccc(-c2nnn(CC)n2)c1`, which growth is on record?
**A.** 7.31% (active)

**Q.** Which growth does the source give for `CC(C)=CCc1cc(O)cc2c1OC(C=C(C)C)C1=C2C(=O)C2=C(NCCS2(=O)=O)C1=O` (centres undefined) here?
**A.** -35.7% (active)

**Q.** With `COc1cc2cc(Oc3ccc(NC(=O)c4cc(C(F)(F)F)cc(C(F)(F)F)c4)cc3)c(C)nc2cc1OC` as the compound, how does the growth read?
**A.** 50.4% (inactive)

**Q.** With `COc1ccc2c(c1)nc(NNC(=O)c1cnccn1)c1cccn12` as the compound, how does the growth read?
**A.** -6.85% (active)

**Q.** For `Nc1ccc(CC(=O)O)c(N)c1`, which growth is on record?
**A.** 102% (inactive)

**Q.** With `O=[N+]([O-])C1=C(c2ccccc2)SC=C(c2ccccc2)S1` as the compound, how does the growth read?
**A.** 70.9% (inactive)

**Q.** `CC(C)=CCc1ccc(O)c(=O)cc1C(C)C` was tested. Which growth did it give?
**A.** -1.27% (active)

**Q.** Which growth does the source give for `CC(CNc1nc(Nc2ccc(Cl)c(Cl)c2)nc(C(Cl)(Cl)Cl)n1)N(C)C` (centres undefined) here?
**A.** -21% (active)

**Q.** `CC12CCC3C(CCC4CC(=O)/C(=C\O)CC43C)C1CCC(=O)O2` (centres undefined) was tested. Which growth did it give?
**A.** 111% (inactive)

**Q.** `Fc1ccc2[nH]cc(-c3nc(-c4c[nH]c5ncccc45)cs3)c2c1` was tested. Which growth did it give?
**A.** 14% (inactive)

**Q.** How did the growth turn out when `O=C(c1ccccc1)C(c1ccccc1)N1CCOCC1` (centres undefined) was run?
**A.** 94.4% (inactive)

**Q.** How did the growth turn out when `c1ccc2c(NCCCN3CCN(CCCNc4c5ccccc5nc5ccccc45)CC3)c3ccccc3nc2c1` was run?
**A.** -23.8% [100 µM] (active)

**Q.** For `O=C(N=c1oc2ccccc2cc1-c1cc2ccccc2[nH]1)c1ccc(Cl)cc1`, which growth is on record?
**A.** 26.2% (inactive)

**Q.** How did the growth turn out when `COc1cc(/C=C/C(=O)/C=C/c2cc(OC)c3c(c2OC)OCO3)c(OC)c2c1OCO2` was run?
**A.** 27.2% (inactive)

**Q.** `Cc1nc2ccc(Cl)cc2n1C` was tested. Which growth did it give?
**A.** 101% (inactive)

**Q.** Which growth does the source give for `NNC(=S)N1N=C(c2cc3ccccc3o2)CC1c1c[nH]c2ccccc12` (centres undefined) here?
**A.** 21.7% (inactive)

**Q.** How did the growth turn out when `NS(=O)(=O)c1ccccc1NC(=O)Nc1nc2ccccc2s1` was run?
**A.** 102% (inactive)

**Q.** Which growth does the source give for `C=CC(=O)Nc1cccc(-c2nc(SC)nc(Nc3cccc(OC)c3)c2C#N)c1` here?
**A.** 42.2% (inactive)

**Q.** `CC1=C2[C@@H](CC1)[C@]1(C)O[C@@](C3CC3)(C[C@H]1OC(=O)CO)[C@H]2OC(=O)/C=C/c1ccccc1` was tested. Which growth did it give?
**A.** 92.6% (inactive)
